Binding signal data for 40 sequences are collected here from paper PMC7862700, “An all-to-all approach to the identification of sequence-specific readers for epigenetic DNA modifications on cytosine”.

ETV1, sequence (P50549 whole entry): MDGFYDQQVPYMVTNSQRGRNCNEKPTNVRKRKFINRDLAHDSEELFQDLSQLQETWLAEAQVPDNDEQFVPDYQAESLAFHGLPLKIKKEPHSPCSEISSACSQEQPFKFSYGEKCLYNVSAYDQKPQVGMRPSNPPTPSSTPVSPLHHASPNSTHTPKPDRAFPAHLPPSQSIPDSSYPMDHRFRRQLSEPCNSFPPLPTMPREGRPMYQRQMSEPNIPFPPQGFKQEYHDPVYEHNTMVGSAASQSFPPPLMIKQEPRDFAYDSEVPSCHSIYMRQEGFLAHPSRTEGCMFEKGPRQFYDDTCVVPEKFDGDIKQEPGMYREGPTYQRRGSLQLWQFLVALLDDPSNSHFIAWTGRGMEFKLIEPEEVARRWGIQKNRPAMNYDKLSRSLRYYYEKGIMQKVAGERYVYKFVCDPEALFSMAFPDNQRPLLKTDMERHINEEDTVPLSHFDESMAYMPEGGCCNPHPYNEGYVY
CRX, sequence (O43186 whole entry, the tested form may be a part): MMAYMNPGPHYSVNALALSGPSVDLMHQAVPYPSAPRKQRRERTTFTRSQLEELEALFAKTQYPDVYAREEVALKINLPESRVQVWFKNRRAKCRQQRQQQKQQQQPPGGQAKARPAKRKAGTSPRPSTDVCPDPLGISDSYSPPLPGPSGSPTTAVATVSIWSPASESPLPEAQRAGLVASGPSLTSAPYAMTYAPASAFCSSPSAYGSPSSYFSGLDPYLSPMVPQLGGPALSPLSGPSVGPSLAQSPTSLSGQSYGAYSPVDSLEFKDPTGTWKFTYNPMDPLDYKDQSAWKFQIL

One test addresses CRX (Homo sapiens, UniProt O43186 1-299). The test is described as follows: DAPPL (digital affinity profiling via proximity ligation, sequencing); 10 mM Tris-HCl pH 7.5, 50 mM NaCl, 1 mM DTT, 4% glycerol, room temperature, 30 min; GST-TFs on glutathione beads, 16-mer random dsDNA library, 0.1% formaldehyde crosslink after washing; high values mean tight binding. The settings on record: protein: recombinant; tags: N-terminal GST; dsDNA, one strand shown. In short, it runs like this:
(§1)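 Beads coated with glutathione captured GST-fused human transcription factors that had been expressed in yeast, and the factors were then given DNA barcodes and pooled with a tag-only sample. The pools were incubated with 200 nmole of a random double-stranded 16-mer DNA library in Tris/NaCl/DTT/glycerol buffer for 30 min at room temperature, washed, crosslinked with 0.1% formaldehyde and proximity-ligated with BsaI/T4 ligase at 37 °C for 1 h. PCR amplification and Illumina NextSeq500 sequencing came last. Binding signal is each hexamer's read frequency for a factor divided by its frequency for the tag-only sample.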
On to TAAGTA, for which the binding signal was 2.63 fold enrichment (6-mer frequency, TF over GST control).

Regarding TTGATG, the binding signal was 1.5 fold enrichment (6-mer frequency, TF over GST control).

Turning to TTTGCT, the binding signal was 1.45 fold enrichment (6-mer frequency, TF over GST control).

Turning to CCTGCT, the binding signal was 1.38 fold enrichment (6-mer frequency, TF over GST control).

As for TTCGAA, the binding signal is 1.3 fold enrichment (6-mer frequency, TF over GST control).

On to AATCCT, for which the binding signal is 3.32 fold enrichment (6-mer frequency, TF over GST control).

As to TCCGCC, the binding signal was 1.05 fold enrichment (6-mer frequency, TF over GST control).

In the case of ATAACT, the binding signal is 1.29 fold enrichment (6-mer frequency, TF over GST control).

For GGCTCA, the binding signal is 1.53 fold enrichment (6-mer frequency, TF over GST control).

With AACTAG, the binding signal was 1.11 fold enrichment (6-mer frequency, TF over GST control).

Turning to ACGTTC, the binding signal was 1.28 fold enrichment (6-mer frequency, TF over GST control).

On to GCACTT, for which the binding signal is 1.16 fold enrichment (6-mer frequency, TF over GST control).

As to CTTGCG, the binding signal is 1.13 fold enrichment (6-mer frequency, TF over GST control).

Regarding TTCATG, the binding signal was 1.16 fold enrichment (6-mer frequency, TF over GST control).

With CCTGGA, the binding signal is 1.41 fold enrichment (6-mer frequency, TF over GST control).

As for CTACTT, the binding signal was 1.78 fold enrichment (6-mer frequency, TF over GST control).

In the case of CGTTTC, the binding signal was 1.06 fold enrichment (6-mer frequency, TF over GST control).

Turning to TTGGCA, the binding signal was 1.12 fold enrichment (6-mer frequency, TF over GST control).

Take GCCTCG: the binding signal is 1.08 fold enrichment (6-mer frequency, TF over GST control).

As to CGCTTC, the binding signal is 1.05 fold enrichment (6-mer frequency, TF over GST control).

GATCTT: the binding signal is 1.71 fold enrichment (6-mer frequency, TF over GST control).

Turning to TCCGAT, the binding signal was 1.94 fold enrichment (6-mer frequency, TF over GST control).

Regarding AACACT, the binding signal is 1.14 fold enrichment (6-mer frequency, TF over GST control).

In the case of CCGTTT, the binding signal is 1.06 fold enrichment (6-mer frequency, TF over GST control).

As to AAACTC, the binding signal was 1.18 fold enrichment (6-mer frequency, TF over GST control).

Turning to ATGGCC, the binding signal was 1.08 fold enrichment (6-mer frequency, TF over GST control).

As to CTGTAT, the binding signal was 1.17 fold enrichment (6-mer frequency, TF over GST control).

On to TTTGCA, for which the binding signal was 1.48 fold enrichment (6-mer frequency, TF over GST control).

CTTGAT: the binding signal is 1.57 fold enrichment (6-mer frequency, TF over GST control).

AAAACC: the binding signal is 1.19 fold enrichment (6-mer frequency, TF over GST control).

On to GCTACT, for which the binding signal was 1.09 fold enrichment (6-mer frequency, TF over GST control).

With TATCTT, the binding signal was 1.91 fold enrichment (6-mer frequency, TF over GST control).

For CAATTC, the binding signal was 1.07 fold enrichment (6-mer frequency, TF over GST control).

TAACAC: the binding signal was 1.56 fold enrichment (6-mer frequency, TF over GST control).

For the sequence ACGAAA, the binding signal is 1.09 fold enrichment (6-mer frequency, TF over GST control).

For CTGCTC, the binding signal was 1.22 fold enrichment (6-mer frequency, TF over GST control).

For TTTTTG, the binding signal was 1.31 fold enrichment (6-mer frequency, TF over GST control).

In the case of TCTGAA, the binding signal was 1.21 fold enrichment (6-mer frequency, TF over GST control).

Take TCCGGT: the binding signal is 1.04 fold enrichment (6-mer frequency, TF over GST control).

With TCTGCA, the binding signal is 1.25 fold enrichment (6-mer frequency, TF over GST control).

The target of another test is ETV1 (Homo sapiens, UniProt P50549 1-477). The test is described as above. As to conditions: protein: recombinant; tags: N-terminal GST; dsDNA, one strand shown. The procedure, abridged:
as §1
On to TAAGTA, for which the binding signal is 1.29 fold enrichment (6-mer frequency, TF over GST control).

TTGATG: the binding signal was 1.67 fold enrichment (6-mer frequency, TF over GST control).

As for TTTGCT, the binding signal was 1.18 fold enrichment (6-mer frequency, TF over GST control).

Take CCTGCT: the binding signal was 1.68 fold enrichment (6-mer frequency, TF over GST control).

Take TTCGAA: the binding signal was 1.1 fold enrichment (6-mer frequency, TF over GST control).

For AATCCT, the binding signal is 1.35 fold enrichment (6-mer frequency, TF over GST control).

As to TCCGCC, the binding signal is 1.59 fold enrichment (6-mer frequency, TF over GST control).

In the case of ATAACT, the binding signal is 1.16 fold enrichment (6-mer frequency, TF over GST control).

For the sequence GGCTCA, the binding signal was 1.18 fold enrichment (6-mer frequency, TF over GST control).

AACTAG: the binding signal was 1.15 fold enrichment (6-mer frequency, TF over GST control).

As to ACGTTC, the binding signal was 1.28 fold enrichment (6-mer frequency, TF over GST control).

For GCACTT, the binding signal is 1.86 fold enrichment (6-mer frequency, TF over GST control).

On to CTTGCG, for which the binding signal was 1.41 fold enrichment (6-mer frequency, TF over GST control).

Take TTCATG: the binding signal is 1.29 fold enrichment (6-mer frequency, TF over GST control).

Regarding CCTGGA, the binding signal is 1.41 fold enrichment (6-mer frequency, TF over GST control).

Consider CTACTT, for which the binding signal is 1.89 fold enrichment (6-mer frequency, TF over GST control).

Consider CGTTTC, for which the binding signal is 1.61 fold enrichment (6-mer frequency, TF over GST control).

Take TTGGCA: the binding signal was 1.18 fold enrichment (6-mer frequency, TF over GST control).

With GCCTCG, the binding signal is 1.26 fold enrichment (6-mer frequency, TF over GST control).

In the case of CGCTTC, the binding signal is 2.03 fold enrichment (6-mer frequency, TF over GST control).

In the case of GATCTT, the binding signal was 1.25 fold enrichment (6-mer frequency, TF over GST control).

Regarding TCCGAT, the binding signal was 1.3 fold enrichment (6-mer frequency, TF over GST control).

In the case of AACACT, the binding signal was 1.25 fold enrichment (6-mer frequency, TF over GST control).

Take CCGTTT: the binding signal is 1.38 fold enrichment (6-mer frequency, TF over GST control).

Regarding AAACTC, the binding signal was 1.22 fold enrichment (6-mer frequency, TF over GST control).

In the case of ATGGCC, the binding signal was 1.38 fold enrichment (6-mer frequency, TF over GST control).

Consider CTGTAT, for which the binding signal was 1.39 fold enrichment (6-mer frequency, TF over GST control).

In the case of TTTGCA, the binding signal is 1.29 fold enrichment (6-mer frequency, TF over GST control).

Take CTTGAT: the binding signal was 1.29 fold enrichment (6-mer frequency, TF over GST control).

For the sequence AAAACC, the binding signal is 1.19 fold enrichment (6-mer frequency, TF over GST control).

Consider GCTACT, for which the binding signal was 1.32 fold enrichment (6-mer frequency, TF over GST control).

For the sequence TATCTT, the binding signal was 1.22 fold enrichment (6-mer frequency, TF over GST control).

Take CAATTC: the binding signal was 1.21 fold enrichment (6-mer frequency, TF over GST control).

Regarding TAACAC, the binding signal is 1.19 fold enrichment (6-mer frequency, TF over GST control).

For the sequence ACGAAA, the binding signal is 1.12 fold enrichment (6-mer frequency, TF over GST control).

As to CTGCTC, the binding signal is 1.21 fold enrichment (6-mer frequency, TF over GST control).

With TTTTTG, the binding signal is 1.48 fold enrichment (6-mer frequency, TF over GST control).

TCTGAA: the binding signal was 1.21 fold enrichment (6-mer frequency, TF over GST control).

In the case of TCCGGT, the binding signal was 3.87 fold enrichment (6-mer frequency, TF over GST control).

For TCTGCA, the binding signal was 1.26 fold enrichment (6-mer frequency, TF over GST control).
